# Experimental data: ChEMBL document CHEMBL2218924, “A broad activity screen in support of a chemogenomic map for kinase signalling research and drug discovery” (Biochem J, 2013)
# Assays:
# [1] = biological target: Calcium/calmodulin-dependent protein kinase type 1 (Homo sapiens) (UniProt Q14012); details: at 1 µM
# [2] = biological target: Calcium/calmodulin-dependent protein kinase type 1 (Homo sapiens) (UniProt Q14012); details: at 10 µM
# [3] = biological target: Calcium/calmodulin-dependent protein kinase type II subunit beta (Homo sapiens) (UniProt Q13554); details: at 1 µM
# [4] = biological target: Calcium/calmodulin-dependent protein kinase type II subunit beta (Homo sapiens) (UniProt Q13554); details: at 10 µM
# [5] = biological target: Calcium/calmodulin-dependent protein kinase type II subunit gamma (Homo sapiens) (UniProt Q13555); details: at 1 µM
# [6] = biological target: Calcium/calmodulin-dependent protein kinase type II subunit gamma (Homo sapiens) (UniProt Q13555); details: at 10 µM
# [7] = biological target: Calcium/calmodulin-dependent protein kinase type II subunit delta (Homo sapiens) (UniProt Q13557); details: at 1 µM
# [8] = biological target: Calcium/calmodulin-dependent protein kinase type II subunit delta (Homo sapiens) (UniProt Q13557); details: at 10 µM
# [9] = biological target: T1, Calcium/calmodulin-dependent protein kinase type IV (Homo sapiens) (UniProt Q16566); details: at 10 µM
# T1 sequence (whole entry): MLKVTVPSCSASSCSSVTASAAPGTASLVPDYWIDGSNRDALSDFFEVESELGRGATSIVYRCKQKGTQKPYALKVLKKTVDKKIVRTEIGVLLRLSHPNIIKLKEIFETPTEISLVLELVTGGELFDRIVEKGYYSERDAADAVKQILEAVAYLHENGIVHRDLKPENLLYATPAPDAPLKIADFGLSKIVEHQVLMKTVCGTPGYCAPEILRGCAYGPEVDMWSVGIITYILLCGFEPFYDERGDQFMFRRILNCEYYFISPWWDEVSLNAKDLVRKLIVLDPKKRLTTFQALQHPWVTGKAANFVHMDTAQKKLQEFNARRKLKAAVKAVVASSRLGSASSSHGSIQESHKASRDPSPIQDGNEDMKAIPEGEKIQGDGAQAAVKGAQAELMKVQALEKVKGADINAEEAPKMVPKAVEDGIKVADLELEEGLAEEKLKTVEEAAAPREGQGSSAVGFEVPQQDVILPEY
# [10] = biological target: Death-associated protein kinase 1 (Homo sapiens) (UniProt P53355); details: at 1 µM
# [11] = biological target: T2, Serine/threonine-protein kinase DCLK2 (Homo sapiens) (UniProt Q8N568); details: at 1 µM
# T2 sequence (whole entry): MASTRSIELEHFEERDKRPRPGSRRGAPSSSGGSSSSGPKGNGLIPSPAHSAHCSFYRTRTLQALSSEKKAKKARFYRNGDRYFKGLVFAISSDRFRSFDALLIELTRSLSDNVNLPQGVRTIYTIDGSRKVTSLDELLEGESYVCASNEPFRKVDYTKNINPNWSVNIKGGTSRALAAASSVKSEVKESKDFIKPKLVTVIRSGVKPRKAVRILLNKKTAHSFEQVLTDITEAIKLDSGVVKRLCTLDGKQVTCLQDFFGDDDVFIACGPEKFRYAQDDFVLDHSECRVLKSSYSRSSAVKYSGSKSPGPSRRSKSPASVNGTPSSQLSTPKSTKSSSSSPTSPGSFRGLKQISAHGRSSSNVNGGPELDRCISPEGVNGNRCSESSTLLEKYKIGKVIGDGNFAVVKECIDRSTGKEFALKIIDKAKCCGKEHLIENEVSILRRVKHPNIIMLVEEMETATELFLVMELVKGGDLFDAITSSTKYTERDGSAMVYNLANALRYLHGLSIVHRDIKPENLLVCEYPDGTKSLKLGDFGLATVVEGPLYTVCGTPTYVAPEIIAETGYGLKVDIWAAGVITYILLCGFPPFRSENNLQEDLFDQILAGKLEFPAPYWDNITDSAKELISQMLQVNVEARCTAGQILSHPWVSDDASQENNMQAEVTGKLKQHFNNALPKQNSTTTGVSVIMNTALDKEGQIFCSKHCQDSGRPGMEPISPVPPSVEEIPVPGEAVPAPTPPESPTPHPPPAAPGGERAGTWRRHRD
# [12] = biological target: T2, Serine/threonine-protein kinase DCLK2 (Homo sapiens); details: at 10 µM
# [13] = biological target: T3, Discoidin domain-containing receptor 2 (Homo sapiens) (UniProt Q16832); details: at 1 µM
# T3 sequence (whole entry): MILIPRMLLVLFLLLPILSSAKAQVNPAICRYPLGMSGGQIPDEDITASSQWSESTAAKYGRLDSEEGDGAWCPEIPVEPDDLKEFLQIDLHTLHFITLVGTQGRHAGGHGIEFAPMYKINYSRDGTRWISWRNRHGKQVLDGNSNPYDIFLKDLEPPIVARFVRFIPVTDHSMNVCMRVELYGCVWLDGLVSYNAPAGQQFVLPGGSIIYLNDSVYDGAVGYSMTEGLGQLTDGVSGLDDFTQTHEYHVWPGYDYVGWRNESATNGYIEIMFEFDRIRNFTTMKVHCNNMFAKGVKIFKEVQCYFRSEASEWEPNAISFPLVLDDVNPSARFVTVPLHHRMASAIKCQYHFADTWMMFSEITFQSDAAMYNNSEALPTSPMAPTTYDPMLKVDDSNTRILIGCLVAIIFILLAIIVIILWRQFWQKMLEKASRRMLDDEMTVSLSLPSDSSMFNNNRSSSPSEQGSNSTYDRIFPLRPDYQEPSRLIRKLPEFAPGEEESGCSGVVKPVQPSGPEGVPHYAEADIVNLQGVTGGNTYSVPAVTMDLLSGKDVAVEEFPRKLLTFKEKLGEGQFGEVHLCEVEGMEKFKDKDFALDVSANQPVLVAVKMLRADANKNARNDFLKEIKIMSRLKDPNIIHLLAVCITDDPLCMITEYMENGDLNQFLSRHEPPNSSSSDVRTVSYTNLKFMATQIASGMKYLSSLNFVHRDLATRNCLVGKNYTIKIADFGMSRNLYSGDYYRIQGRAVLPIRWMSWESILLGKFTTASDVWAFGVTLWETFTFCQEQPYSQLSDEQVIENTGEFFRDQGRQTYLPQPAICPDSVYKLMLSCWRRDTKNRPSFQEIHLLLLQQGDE
# [14] = biological target: T3, Discoidin domain-containing receptor 2 (Homo sapiens); details: at 10 µM
# [15] = biological target: T4, Myotonin-protein kinase (Homo sapiens) (UniProt Q09013); details: at 1 µM
# T4 sequence (whole entry): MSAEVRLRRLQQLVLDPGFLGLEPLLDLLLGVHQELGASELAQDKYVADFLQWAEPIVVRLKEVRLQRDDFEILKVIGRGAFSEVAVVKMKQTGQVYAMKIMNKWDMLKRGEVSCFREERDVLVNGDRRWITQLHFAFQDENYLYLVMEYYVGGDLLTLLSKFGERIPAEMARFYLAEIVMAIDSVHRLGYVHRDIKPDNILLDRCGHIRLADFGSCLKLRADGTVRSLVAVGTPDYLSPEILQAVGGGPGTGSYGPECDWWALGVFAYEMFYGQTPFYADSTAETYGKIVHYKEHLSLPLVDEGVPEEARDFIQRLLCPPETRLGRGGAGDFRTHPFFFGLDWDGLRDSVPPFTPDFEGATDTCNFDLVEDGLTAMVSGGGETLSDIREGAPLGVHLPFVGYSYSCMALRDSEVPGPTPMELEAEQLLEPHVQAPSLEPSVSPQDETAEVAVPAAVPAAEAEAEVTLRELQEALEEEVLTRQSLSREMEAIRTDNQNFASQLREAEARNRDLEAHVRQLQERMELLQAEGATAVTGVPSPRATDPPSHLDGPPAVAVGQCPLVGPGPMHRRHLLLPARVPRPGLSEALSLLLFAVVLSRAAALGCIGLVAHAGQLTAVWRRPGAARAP
# [16] = biological target: T4, Myotonin-protein kinase (Homo sapiens); details: at 10 µM
# [17] = biological target: T1, Calcium/calmodulin-dependent protein kinase type IV (Homo sapiens); details: at 1 µM
# [18] = biological target: Death-associated protein kinase 2 (Homo sapiens) (UniProt Q9UIK4); details: at 1 µM
# [19] = biological target: Death-associated protein kinase 2 (Homo sapiens) (UniProt Q9UIK4); details: at 10 µM
# [20] = biological target: Death-associated protein kinase 1 (Homo sapiens) (UniProt P53355); details: at 10 µM
# Sequence of Calcium/calmodulin-dependent protein kinase type II subunit beta (Homo sapiens) (Q13554 whole entry): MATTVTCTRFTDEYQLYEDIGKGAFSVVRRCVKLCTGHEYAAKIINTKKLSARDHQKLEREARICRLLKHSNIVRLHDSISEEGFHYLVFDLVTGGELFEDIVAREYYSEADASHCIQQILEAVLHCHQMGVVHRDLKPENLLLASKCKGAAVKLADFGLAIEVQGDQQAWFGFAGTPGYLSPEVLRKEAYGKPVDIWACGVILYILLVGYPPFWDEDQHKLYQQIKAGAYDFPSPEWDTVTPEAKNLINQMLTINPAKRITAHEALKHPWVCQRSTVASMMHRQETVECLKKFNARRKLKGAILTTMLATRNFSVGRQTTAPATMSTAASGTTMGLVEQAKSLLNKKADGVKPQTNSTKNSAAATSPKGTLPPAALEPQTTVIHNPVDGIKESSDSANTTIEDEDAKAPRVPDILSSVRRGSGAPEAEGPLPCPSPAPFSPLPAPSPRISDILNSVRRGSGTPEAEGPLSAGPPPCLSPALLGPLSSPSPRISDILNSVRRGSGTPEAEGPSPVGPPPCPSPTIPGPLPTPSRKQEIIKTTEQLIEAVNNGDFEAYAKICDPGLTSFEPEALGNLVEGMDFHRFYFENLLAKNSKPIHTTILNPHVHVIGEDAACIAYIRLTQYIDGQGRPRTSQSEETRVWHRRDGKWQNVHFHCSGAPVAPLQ
# Sequence of Calcium/calmodulin-dependent protein kinase type II subunit gamma (Homo sapiens) (Q13555 whole entry): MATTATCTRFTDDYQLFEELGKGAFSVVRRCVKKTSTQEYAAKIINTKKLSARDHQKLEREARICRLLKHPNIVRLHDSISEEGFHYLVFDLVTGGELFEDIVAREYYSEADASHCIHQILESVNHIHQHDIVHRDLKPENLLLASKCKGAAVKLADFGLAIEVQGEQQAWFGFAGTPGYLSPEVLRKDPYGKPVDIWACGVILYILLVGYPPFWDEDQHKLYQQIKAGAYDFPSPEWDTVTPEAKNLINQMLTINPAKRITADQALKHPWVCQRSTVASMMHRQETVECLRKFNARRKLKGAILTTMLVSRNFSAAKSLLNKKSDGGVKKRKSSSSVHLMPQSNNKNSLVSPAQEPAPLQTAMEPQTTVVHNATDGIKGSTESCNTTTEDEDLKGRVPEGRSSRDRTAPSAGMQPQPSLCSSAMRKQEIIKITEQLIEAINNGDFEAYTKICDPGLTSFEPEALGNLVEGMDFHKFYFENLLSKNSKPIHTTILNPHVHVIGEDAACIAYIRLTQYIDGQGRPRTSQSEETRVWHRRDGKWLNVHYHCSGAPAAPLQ
# Sequence of Calcium/calmodulin-dependent protein kinase type II subunit delta (Homo sapiens) (Q13557 whole entry): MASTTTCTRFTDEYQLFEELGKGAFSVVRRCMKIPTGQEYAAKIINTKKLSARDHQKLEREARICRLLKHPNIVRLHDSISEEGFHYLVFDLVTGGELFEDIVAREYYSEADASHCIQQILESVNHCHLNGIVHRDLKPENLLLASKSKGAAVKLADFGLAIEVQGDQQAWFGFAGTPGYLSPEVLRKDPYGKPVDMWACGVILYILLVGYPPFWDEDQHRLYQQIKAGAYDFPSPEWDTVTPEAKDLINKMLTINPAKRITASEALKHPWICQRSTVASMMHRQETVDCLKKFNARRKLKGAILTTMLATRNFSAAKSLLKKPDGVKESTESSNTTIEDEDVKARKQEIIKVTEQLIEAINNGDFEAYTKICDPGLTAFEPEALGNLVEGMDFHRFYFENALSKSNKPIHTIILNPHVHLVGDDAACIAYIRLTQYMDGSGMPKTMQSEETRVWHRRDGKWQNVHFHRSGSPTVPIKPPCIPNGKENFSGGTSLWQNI
# Sequence of Calcium/calmodulin-dependent protein kinase type 1 (Homo sapiens) (Q14012 whole entry, looked up): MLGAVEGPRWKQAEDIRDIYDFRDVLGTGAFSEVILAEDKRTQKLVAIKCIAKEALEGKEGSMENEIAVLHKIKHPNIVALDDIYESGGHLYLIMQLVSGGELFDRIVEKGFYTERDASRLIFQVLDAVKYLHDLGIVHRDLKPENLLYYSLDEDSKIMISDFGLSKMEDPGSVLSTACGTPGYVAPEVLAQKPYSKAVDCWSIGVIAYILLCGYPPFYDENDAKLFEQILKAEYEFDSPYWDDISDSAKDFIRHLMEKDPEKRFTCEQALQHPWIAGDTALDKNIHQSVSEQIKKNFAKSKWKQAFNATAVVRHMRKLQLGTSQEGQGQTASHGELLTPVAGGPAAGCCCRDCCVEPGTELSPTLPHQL
# Sequence of Death-associated protein kinase 1 (Homo sapiens) (P53355 whole entry, looked up): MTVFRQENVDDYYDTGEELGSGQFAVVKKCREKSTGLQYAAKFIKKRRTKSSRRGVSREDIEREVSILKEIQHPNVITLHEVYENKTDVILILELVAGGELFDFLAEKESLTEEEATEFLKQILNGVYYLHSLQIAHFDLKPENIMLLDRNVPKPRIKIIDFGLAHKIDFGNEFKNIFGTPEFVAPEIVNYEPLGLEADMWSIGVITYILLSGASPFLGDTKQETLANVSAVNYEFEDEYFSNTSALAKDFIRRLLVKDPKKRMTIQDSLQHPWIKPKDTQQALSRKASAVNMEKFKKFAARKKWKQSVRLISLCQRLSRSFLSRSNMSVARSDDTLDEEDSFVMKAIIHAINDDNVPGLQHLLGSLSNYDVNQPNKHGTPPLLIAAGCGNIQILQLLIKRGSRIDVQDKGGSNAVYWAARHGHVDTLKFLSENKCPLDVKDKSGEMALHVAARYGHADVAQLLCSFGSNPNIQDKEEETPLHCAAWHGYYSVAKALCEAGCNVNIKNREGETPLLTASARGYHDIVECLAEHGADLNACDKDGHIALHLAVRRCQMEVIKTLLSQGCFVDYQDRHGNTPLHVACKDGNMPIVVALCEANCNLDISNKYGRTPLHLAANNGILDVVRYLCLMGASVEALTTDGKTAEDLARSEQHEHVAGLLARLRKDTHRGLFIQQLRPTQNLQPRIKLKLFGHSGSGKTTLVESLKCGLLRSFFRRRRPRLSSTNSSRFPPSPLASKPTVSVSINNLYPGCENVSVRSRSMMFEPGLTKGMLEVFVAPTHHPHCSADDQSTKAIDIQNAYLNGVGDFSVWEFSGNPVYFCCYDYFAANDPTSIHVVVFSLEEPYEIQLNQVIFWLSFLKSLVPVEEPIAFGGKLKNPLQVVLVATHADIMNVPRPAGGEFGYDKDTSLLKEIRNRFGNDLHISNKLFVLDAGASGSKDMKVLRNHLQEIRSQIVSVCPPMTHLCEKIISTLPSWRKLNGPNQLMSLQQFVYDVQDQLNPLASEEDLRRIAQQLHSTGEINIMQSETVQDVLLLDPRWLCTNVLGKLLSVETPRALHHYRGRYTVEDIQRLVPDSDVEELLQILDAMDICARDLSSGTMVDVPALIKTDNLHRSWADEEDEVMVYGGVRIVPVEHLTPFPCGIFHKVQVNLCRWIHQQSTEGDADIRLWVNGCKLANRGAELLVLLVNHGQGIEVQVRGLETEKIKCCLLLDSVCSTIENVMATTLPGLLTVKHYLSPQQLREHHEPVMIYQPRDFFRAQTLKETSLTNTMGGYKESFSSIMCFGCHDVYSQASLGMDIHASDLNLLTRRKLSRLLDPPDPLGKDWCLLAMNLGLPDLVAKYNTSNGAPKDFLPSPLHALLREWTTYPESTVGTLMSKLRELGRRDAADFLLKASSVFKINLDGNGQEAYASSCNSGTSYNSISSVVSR
# Sequence of Death-associated protein kinase 2 (Homo sapiens) (Q9UIK4 whole entry, looked up): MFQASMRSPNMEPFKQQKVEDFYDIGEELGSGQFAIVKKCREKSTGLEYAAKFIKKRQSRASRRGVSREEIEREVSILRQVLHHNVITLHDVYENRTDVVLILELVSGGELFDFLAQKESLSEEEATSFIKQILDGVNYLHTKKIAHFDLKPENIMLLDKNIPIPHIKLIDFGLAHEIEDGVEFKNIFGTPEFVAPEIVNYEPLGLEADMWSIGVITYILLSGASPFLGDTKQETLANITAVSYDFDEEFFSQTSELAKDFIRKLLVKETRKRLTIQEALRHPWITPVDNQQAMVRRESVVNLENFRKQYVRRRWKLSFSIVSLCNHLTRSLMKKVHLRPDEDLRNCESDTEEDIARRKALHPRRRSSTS
smiles,measurement,setting,value
CC(C)[C@H](CO)Nc1nc(Nc2cccc(Cl)c2)c2ncn(C(C)C)c2n1,residual activity,[1],93%
same,residual activity,[2],78%
same,residual activity,[3],95%
same,residual activity,[4],68%
same,residual activity,[5],100%
same,residual activity,[6],42%
same,residual activity,[7],99%
same,residual activity,[8],46%
same,residual activity,[9],60%
same,residual activity,[10],87%
same,residual activity,[11],128%
same,residual activity,[12],139%
same,residual activity,[13],91%
same,residual activity,[14],92%
same,residual activity,[15],98%
same,residual activity,[16],89%
CN(C)c1ccc(/C=C2\C(=O)Nc3ccccc32)cc1,residual activity,[10],102%
O=C1c2ccccc2-c2nc3nnnn3nc21,residual activity,[1],107%
same,residual activity,[2],100%
same,residual activity,[3],105%
same,residual activity,[6],105%
same,residual activity,[7],104%
same,residual activity,[8],103%
same,residual activity,[17],122%
same,residual activity,[9],113%
same,residual activity,[18],101%
same,residual activity,[19],114%
same,residual activity,[15],127%
same,residual activity,[16],148%
N/C(=N\[N+](=O)[O-])N/N=C\c1ccc(-c2cccc([N+](=O)[O-])c2)o1,residual activity,[1],93%
same,residual activity,[2],49%
same,residual activity,[3],92%
same,residual activity,[4],76%
same,residual activity,[5],91%
same,residual activity,[6],53%
same,residual activity,[10],93%
same,residual activity,[20],89%
same,residual activity,[13],100%
same,residual activity,[14],99%
same,residual activity,[15],98%
same,residual activity,[16],84%
COc1ccc2c(c1)/C(=C/c1cnc[nH]1)C(=O)N2,residual activity,[2],77%
same,residual activity,[5],49%
same,residual activity,[6],10%
same,residual activity,[7],42%
same,residual activity,[8],8%
same,residual activity,[10],100%
same,residual activity,[20],97%
same,residual activity,[19],51%
CC(C)(C)c1nc2c3ccc(F)cc3c3c(=O)[nH]ccc3c2[nH]1,residual activity,[10],8%
CCn1cnc2c(Nc3cccc(Cl)c3)nc(N[C@@H]3CCCC[C@@H]3N)nc21,residual activity,[1],84%
same,residual activity,[2],27%
same,residual activity,[3],93%
same,residual activity,[4],45%
same,residual activity,[5],43%
same,residual activity,[6],10%
same,residual activity,[7],44%
same,residual activity,[8],10%
same,residual activity,[17],77%
same,residual activity,[9],17%
same,residual activity,[10],96%
same,residual activity,[20],85%
same,residual activity,[18],92%
same,residual activity,[19],76%
same,residual activity,[11],124%
same,residual activity,[12],67%
same,residual activity,[14],78%
same,residual activity,[15],123%
same,residual activity,[16],80%
CCOC(=O)c1c(C)[nH]c(/C=C2\C(=O)Nc3ccccc32)c1C,residual activity,[10],83%
